Screening data (PubChem)
FLuc inh = qHTS Assay for Inhibitors of Firefly Luciferase; Luciferin 4-monooxygenase (Photinus pyralis), P08659; purified firefly luciferase, luminescence, 8 min; Potency, µM (series often up to 57.1 µM), for the others: top-dose activity change, negative = inhibition, hits mostly inhibitors; actives 2.2% (n = 72,000); AID 411, 2009; active means well fitted inhibition curve with a large enough effect; inconclusive means small, poorly fitted or top-dose-only effect; further: nearly all actives have a fitted effect of over 40% in size
Target sequence (P08659 whole entry, looked up): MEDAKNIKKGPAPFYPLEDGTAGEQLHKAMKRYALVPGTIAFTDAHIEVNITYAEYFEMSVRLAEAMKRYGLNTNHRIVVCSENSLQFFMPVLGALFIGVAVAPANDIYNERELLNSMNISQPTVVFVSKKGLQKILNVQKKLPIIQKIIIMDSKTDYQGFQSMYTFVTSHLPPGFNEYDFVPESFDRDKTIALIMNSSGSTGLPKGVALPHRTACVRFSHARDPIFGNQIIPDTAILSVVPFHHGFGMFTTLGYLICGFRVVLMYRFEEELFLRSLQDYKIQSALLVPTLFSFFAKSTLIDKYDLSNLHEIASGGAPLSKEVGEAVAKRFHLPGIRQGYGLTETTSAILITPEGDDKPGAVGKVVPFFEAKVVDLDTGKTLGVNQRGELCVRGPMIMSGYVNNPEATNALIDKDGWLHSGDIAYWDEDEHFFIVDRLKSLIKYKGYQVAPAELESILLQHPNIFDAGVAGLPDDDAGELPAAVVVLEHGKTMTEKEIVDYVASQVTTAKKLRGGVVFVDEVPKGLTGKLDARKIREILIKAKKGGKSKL
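Titration-based qHTS; buffer 50 mM imidazole pH 7.2, 50 mM KCl, 7 mM MgCl2, 10 uM ATP, 0.01% Tween 20, 0.05% BSA; luciferase/luciferin detector mix added after compound; 8 min, ambient; luminescence.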
PK Bst = Pyruvate Kinase; purified pyruvate kinase, luminescence ATP production; ribose 5-phosphate activator present at AC10; Potency, µM; actives 1.2% (n = 51,000); AID 361, 2006; in the data active means potency below about 11 µM; inconclusive means mostly about 12 µM to 25 µM;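 the screen sought inhibitors and activators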;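 further: scaled between full activation by ribose 5 phosphate and full inhibition by luteolin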
The depositor's hits bear a star; [ ] = dose if it differs, or a comment. Sampled rows, rich in hits. Any-hit rate of the full collection: about 2.5%. Unless noted, on the % scale 0 is the no-effect control and ±100 the full control effect; potency means the concentration at half of the fitted maximal effect.

Screening C=C[C@@]1(C)C=C2CC[C@@H]3[C@](C)(CCC[C@@]3(C)C(=O)O)[C@H]2CC1 returned FLuc inh 4%[11.4 µM].
CC(C)Sc1oc(-c2ccco2)nc1S(=O)(=O)c1ccc(F)cc1 was read as FLuc inh 1% and PK Bst >57.
`COc1ccc(OC(C)C(=O)N2CCc3ccccc3C2)cc1` (centres undefined) gave FLuc inh 1% and PK Bst inactive.
`CCN(CC)c1ccc(NC(=O)c2ccco2)c(C)c1` gave FLuc inh -3% and PK Bst >57.
`O=C(Nn1cnc2ccccc2c1=O)c1ccccc1Cl` gave FLuc inh 1% and PK Bst >57.
`CN1/C(=C\C(=O)c2cccs2)Sc2ccccc21` gave FLuc inh 6.3µM* and PK Bst 6.6*.
CN(C)S(=O)(=O)c1cccc(C(=O)NCCc2ccccc2)c1 was read as FLuc inh 13µM* and PK Bst inactive.
Screening O=C(O)c1cccc(-n2nnnc2SCc2ccccn2)c1 returned FLuc inh 0% and PK Bst >57.
For COc1cccc2sc(N(C)c3ccccc3)nc12 the results were FLuc inh 7.9µM* and PK Bst 8.1*.
`Cc1ccc(-c2nc(-c3cccnc3)no2)cc1` gave FLuc inh 13µM* and PK Bst inconclusive.
`COc1ccc(Cl)cc1C(=O)Nc1ccc2c(c1)OCO2` gave FLuc inh 13µM* and PK Bst inactive.
Screening C=CCSc1[nH]c(=O)cc(C)c1C(N)=O returned FLuc inh 3% and PK Bst >57.
Screening Cc1ccc(S(=O)(=O)Nc2cccc3ncccc23)s1 returned FLuc inh 1% and PK Bst inactive.
For C[N+]12CCC(CC1)[C@@H](OC(=O)C(O)(c1ccccc1)c1ccccc1)C2 the results were FLuc inh 3%[25.5 µM].
For N#C[C@H](c1ccccc1)N1CCCN([C@@H](C#N)c2ccccc2)C1c1ccccc1O (some centres undefined) the results were FLuc inh 2%[11.4 µM].
For CCOC(=O)c1cnn(-c2cc(C)nc3c(-c4ccccc4)cnn23)c1N the results were FLuc inh 3% and PK Bst >57.
Screening Cc1nn(-c2nc3ccccc3[nH]2)c(N)c1-c1ccccc1 returned FLuc inh 7.9µM* and PK Bst 2.9*.
Screening CCOC(=O)N1CCN(C(=O)C2CC(c3cc(OC)ccc3OC)=NO2)CC1 (centres undefined) returned FLuc inh 2% and PK Bst >57.
`CCOc1ccc(-c2nn3c(-c4ccccc4)nnc3s2)cc1` gave FLuc inh -1% and PK Bst 5.1*.
Screening Cc1cc(C)cc(NC(=O)CSc2nnc(-c3ccccc3)n2N)c1 returned FLuc inh 4% and PK Bst >57.
For Cc1cc(NC(=O)C2CCCCC2)nc2c1c(=O)oc1ccccc12 the results were FLuc inh -1% and PK Bst >57.
For Nc1nc(-c2ccc(Cl)cc2)cc(C(F)(F)F)n1 the results were FLuc inh 4% and PK Bst inactive.
For Cc1ccc(-c2nc(CSCC(=O)N3CCN(C(=O)c4ccco4)CC3)c(C)o2)cc1 the results were FLuc inh -4%.
`CC(=O)c1cccc(NC(=O)c2cnn3ccccc23)c1` gave FLuc inh 13µM*.
`Cc1ccc2c(c1)-c1cc(C)nn1C(c1sccc1C)N2` (centres undefined) gave FLuc inh inconclusive and PK Bst 11*.
For CCOc1cc(-c2nc(-c3ccccc3OC)no2)cc(OCC)c1OCC the results were FLuc inh 1% and PK Bst >57.
COc1cccc(C(=O)Nc2cccc(SC)c2)c1 was read as FLuc inh 13µM*.
Screening O=C(Nc1cnn(C23CC4CC(CC(C4)C2)C3)c1)c1cnn2cccnc12 returned FLuc inh 2.5µM* and PK Bst inconclusive.
Screening CCn1c(COc2ccccc2C)nnc1SCC(=O)O returned FLuc inh 2% and PK Bst >57.
For CCSC1=C(C#N)C2(CCCCC2)C(C#N)=C(N)N1 the results were FLuc inh 16µM* and PK Bst inactive.
Cc1c(C(=O)O)oc2c1C(O)CC(C)(C)C2 (centres undefined) was read as FLuc inh 4% and PK Bst >57.
Cc1ccc(-c2nnc(SCC(=O)O)n2N)cc1 was read as FLuc inh -2% and PK Bst >57.
Screening CN1CCCCCC1=Nc1ccccc1C#N returned FLuc inh 2% and PK Bst >57.
For O=c1c(-c2ccc(Cl)cc2)nc2cnc(Nc3ccccc3)nc2n1C1CC1 the results were FLuc inh 2%[11.4 µM].
c1ccn2c(CNc3ncnc4sccc34)nnc2c1 was read as FLuc inh 2% and PK Bst >57.
For COc1cccc(OCC(O)CN2CC(C)CC(C)C2)c1 (centres undefined) the results were FLuc inh 1% and PK Bst >57.
For CCOc1ccc2nc(N3CCC(C(=O)N4CCN(c5ccccn5)CC4)CC3)sc2c1 the results were FLuc inh 6.3µM*.
Cc1occc1-c1nc(-c2ccncc2)no1 was read as FLuc inh -3%.
CCOC(=O)C1CCN(c2nc3ccccc3nc2C(C#N)C(=O)OC(C)C)CC1 (centres undefined) was read as FLuc inh 2%[25.5 µM] and PK Bst >26.
For O=S(=O)(c1ccc(F)c2ccccc12)N1CCCCC1 the results were FLuc inh 1% and PK Bst 2.9*.
`COc1ccc(CNC(=O)Nc2cccc(C)c2)cc1` gave FLuc inh -5% and PK Bst >57.
C[C@@H](c1ccccc1)N1C(=O)[C@H]2[C@H]3[C@H](O)[C@H](O)C/C(=N/OC[C@@H](O)COCc4ccco4)[C@H]3CC[C@@H]2C1=O was read as FLuc inh 1%[11.4 µM].
`O=C(Nc1nc2ccccc2[nH]1)C1CCCO1` (centres undefined) gave FLuc inh -12%.
`O=C(O)c1cc(-c2ccc3c(c2)OCO3)nc2ccccc12` gave FLuc inh -27% and PK Bst >11.
CCOC(=O)CS(=O)(=O)c1nc(-c2ccccc2)cc(C(F)(F)F)n1 was read as FLuc inh -3%.
`CCOc1ccc(N2C(=O)c3cccnc3C2Nc2ccc(F)cc2)cc1` (centres undefined) gave FLuc inh -1% and PK Bst >57.
For CCN1CCN(Cc2ccc(NC(=O)Nc3ccccc3Cl)cc2)CC1 the results were FLuc inh 16µM*.
`CCC(=O)Nc1nonc1-c1nc2ccccc2n1CC(C)C` gave FLuc inh 2% and PK Bst >57.
Screening COC(=O)c1c(C)n(-c2ccc(OC)cc2)c2ccc(O)cc12 returned FLuc inh -3% and PK Bst >57.
For CCn1ncc(Br)c1C(=O)Nc1ccc(Cl)cn1 the results were FLuc inh 1% and PK Bst >57.
`Cn1c(NCc2ccco2)nc2c1c(=O)n(Cc1ccc(Cl)c(Cl)c1)c(=O)n2C` gave FLuc inh 2%[25.5 µM] and PK Bst 1.9*.
Screening COc1ccc(NC(=O)C(C)Oc2ccc(/C(C)=N\O)cc2)cc1 (centres undefined) returned FLuc inh 0% and PK Bst >57.
Screening CCCCN1c2ccccc2N(CCCO)c2cc(C)nnc21 returned FLuc inh 16µM*.
`CCOC(=O)c1c(NC(=O)c2ccc(Cl)s2)sc(C)c1C` gave FLuc inh 0%.
`O=C1c2ccccc2-c2n[nH]c3cccc1c23` gave FLuc inh 0%.
